Records with an inconclusive call do not appear. Where a call stands in place of a potency, no number is given. Active and inactive are the calls of the source. Calls come from the whole dose curve; as a rule, active = well fitted cell-killing curve with a large enough effect in the repeat runs; inconclusive = weak or mixed curves, or effect the other way; inactive = flat fitted curve, though single readings scatter.
assay: cAMP Responsive Elements (CRE) small molecule antagonists, cell-based qHTS assay: qHTS cell viability counter screen (AID 2060913); settings: CRE-bla HEK293T viability, CellTiter-Glo luminescence, 5 h; series mostly up to 92.4 µM; note: nearly all actives have a fitted effect of over 40% in size
Summary of the method: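 CRE-bla HEK293T cells (2,000/well, 18 h) given compound plus NKH477 0.25 uM final for 3 h at 37C; viability counter-screen by CellTiter-Glo luminescence in same wells after 30 min.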
Potency is the fitted concentration of half-maximal effect.

| SMILES | Potency | viability change, negative = cytotoxic |
| --- | --- | --- |
| CC(C)CC(C)CC(C)CC(C)COC(=O)c1ccccc1C(=O)OCC(C)CC(C)CC(C)CC(C)C (stereo not given) | inactive | – |
| CC(=O)OCC(CCn1cnc2cnc(N)nc21)COC(C)=O | inactive | – |
| O=c1[nH]c(=O)c2ccccc2o1 | inactive | – |
| CC(=O)C(=O)O | inactive | – |
| CCCCCCCCCCCCS(=O)(=O)Cl | – | 11.7% [at 18.9 µM] (inactive) |
| CCCCOC(=O)C(C)OC(=O)CCC (stereo not given) | inactive | – |
| CC(=O)Oc1ccc2c(c1)CC[C@@H]1[C@@H]2CC[C@]2(C)[C@@H](O)CC[C@@H]12 | inactive | – |
| NNc1nc(-c2ccc(N)cc2)cs1 | inactive | – |
| CCCCCCC(CCCCCCCCCCC(=O)OCC(COC(C)=O)OC(C)=O)OC(C)=O (stereo not given) | inactive | – |
| Cc1cnc(C(=O)NCCc2ccc(S(=O)(=O)NC(=O)NC3CCCCC3)cc2)cn1 | inactive | – |
| CC1=CC(=C(c2ccc(N)cc2)c2ccc(N)cc2)C=CC1=N | – | -2.05% [at 8.39 µM] (inactive) |
| Nc1ccc(Oc2cccc(Oc3ccc(N)cc3)c2)cc1 | inactive | – |
| Cn1c(=O)c2c(ncn2C)n(C)c1=O | inactive | – |
| CCCCCCCC[P+](CCCCCCCC)(CCCCCCCC)CCCCCCCC | 17.1 µM (active) | – |
| CCCC(C)=O | inactive | – |

assay: cAMP Responsive Elements (CRE) small molecule agonists, cell-based qHTS assay: qHTS cell viability counter screen (AID 2060914); settings: CRE-bla HEK293T viability, CellTiter-Glo luminescence, 5 h; series mostly up to 92.4 µM;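 note: viability read after 3 h of compound exposure; nearly all actives have a fitted effect of over 50% in size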
Summary of the method: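 HEK 293T CRE-bla; DMEM + 10% dialyzed FBS, 25 mM HEPES; 18 h pre-incubation; compound 3 h, 37 °C/5% CO2; CellTiter-Glo added after reporter read; luminescence after 30 min RT.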

| SMILES | Potency | activity change, negative = cytotoxicity |
| --- | --- | --- |
| Nc1ccc(S(=O)(=O)Nc2ccc(Cl)nn2)cc1 | inactive | – |
| C=CCOC(=O)CCCCCC | inactive | – |
| c1ccc(CNc2ncnc3c2ncn3C2CCCCO2)cc1 (stereo not given) | inactive | – |
| CNCC(O)c1ccc(O)c(O)c1 (stereo not given) | inactive | – |
| CC(C)(C)c1nnc(NS(=O)(=O)c2ccc(N)cc2)s1 | inactive | – |
| CCCCNC(N)=O | inactive | – |
| CCOC(=O)Nc1ccc2c(c1)N(C(=O)CCN1CCOCC1)c1ccccc1S2 | inactive | – |
| Cc1ccc(C(C)(C)C)c(O)c1 | inactive | – |
| CC(C)c1cccc(C(C)C)c1N | inactive | – |
| CN(C)CCN(Cc1ccccc1)c1ccccn1 | inactive | – |
| CC(=O)OCC(COC(C)=O)OC(C)=O | inactive | – |
| Cc1cn([C@H]2C[C@H](F)[C@@H](CO)O2)c(=O)[nH]c1=O | inactive | – |
| CCOC(=O)[C@H](CCc1ccccc1)N[C@@H](C)C(=O)N1C(=O)N(C)C[C@H]1C(=O)O | inactive | – |
| CCCCCC1Nc2cc(C(F)(F)F)c(S(N)(=O)=O)cc2S(=O)(=O)N1 (stereo not given) | inactive | – |
| CCNC(=O)NCCCOc1cccc(CN2CCCCC2)c1 | inactive | – |
| CC1(C)OC(=O)Nc2ccc(Br)cc21 | inactive | – |
| O=S1OCCO1 | inactive | – |
| c1ccc(CSCc2ccccc2)cc1 | inactive | – |
| CN(C)Cc1ccccc1O | inactive | – |
| C[C@@H](N)C(=O)O | inactive | – |

| SMILES | Potency | activity change, negative = cytotoxicity |
| --- | --- | --- |
| O=C(Nc1ccc(Cl)cc1)Nc1ccc(Cl)c(C(F)(F)F)c1 | 23.7 µM (active) | – |
| Cc1cccc(C)n1 | inactive | – |
| CCOC(=O)COc1ccc(C)cc1 | inactive | – |
| Oc1ccc(Nc2ccccc2)cc1 | inactive | – |
| CC1(c2ccccc2)OC(C(=O)O)=CC1=O (stereo not given) | inactive | – |
| CC(C)CC(C)CC(C)CC(C)COC(=O)c1ccccc1C(=O)OCC(C)CC(C)CC(C)CC(C)C (stereo not given) | inactive | – |
| CC(=O)OCC(CCn1cnc2cnc(N)nc21)COC(C)=O | inactive | – |
| O=c1[nH]c(=O)c2ccccc2o1 | inactive | – |
| CC(=O)C(=O)O | inactive | – |
| CCCCCCCCCCCCS(=O)(=O)Cl | – | 8.81% [at 18.9 µM] (inactive) |
| CCCCOC(=O)C(C)OC(=O)CCC (stereo not given) | inactive | – |
| CC(=O)Oc1ccc2c(c1)CC[C@@H]1[C@@H]2CC[C@]2(C)[C@@H](O)CC[C@@H]12 | inactive | – |
| NNc1nc(-c2ccc(N)cc2)cs1 | inactive | – |
| CCCCCCC(CCCCCCCCCCC(=O)OCC(COC(C)=O)OC(C)=O)OC(C)=O (stereo not given) | inactive | – |
| Cc1cnc(C(=O)NCCc2ccc(S(=O)(=O)NC(=O)NC3CCCCC3)cc2)cn1 | inactive | – |
| CC1=CC(=C(c2ccc(N)cc2)c2ccc(N)cc2)C=CC1=N | – | -0.199% [at 8.39 µM] (inactive) |
| Nc1ccc(Oc2cccc(Oc3ccc(N)cc3)c2)cc1 | inactive | – |
| Cn1c(=O)c2c(ncn2C)n(C)c1=O | inactive | – |
| CCCCCCCC[P+](CCCCCCCC)(CCCCCCCC)CCCCCCCC | 21.6 µM (active) | – |
| CCCC(C)=O | inactive | – |

From PubChem BioAssay (Tox21)
